The list is not random: actives were taken first. Their share in the collection is about 18%.
DT40 TDP1 no CPT: qHTS for Inhibitors of human tyrosyl-DNA phosphodiesterase 1 (TDP1): qHTS in cells in absence of CPT; DT40 Tdp1-/- hTDP1 cells, no CPT, ATP luminescence, 48 h; Potency, µM (top dose mostly 46.2 µM), for inactives: at the top dose activity change, negative = growth inhibition, hits mostly inhibitors; 420,000 tested, 15% active; AID 686978, 2013; also: nearly all actives have a fitted effect of over 55% in size
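Compound effects on proliferation are scored in DT40 Tdp1-/-;hTDP1 cells in the absence of CPT. ATP levels (CellTiter-Glo luminescence) are recorded after a ≥48 hr, 37 °C incubation.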
TDP1 block: qHTS Assay for Inhibitors of Tyrosyl-DNA Phosphodiesterase (TDP1); Tyrosyl-DNA phosphodiesterase 1 (Homo sapiens), Q9NUW8; recombinant TDP1, AlphaScreen DNA substrate cleavage; Potency, µM (series often up to 130 µM), for inactives: at the top dose activity change, negative = inhibition, hits mostly inhibitors; 350,000 tested, 0.28% active; AID 485290, 2010; also: nearly all actives have a fitted effect of over 40% in size
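Here, a 5' biotin and 3' phosphotyrosine-FITC DNA oligonucleotide reports Tdp1 activity: intact substrate bridges AlphaScreen beads, while cleavage leaves a 3' phosphate and drops signal. All incubations at room temperature.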
PLK1 PBD inh: qHTS for Inhibitors of PLK1-PDB (polo-like kinase 1 - polo-box domain): Primary Screen | Plk1 PBD binding of FITC phosphopeptide, fluorescence polarization | 360,000 tested, 2.8% active | Serine/threonine-protein kinase PLK1 (Homo sapiens), P53350 | Potency, µM, for the others: max response, negative = inhibition, hits mostly inhibitors; also: series mostly up to about 57 µM; nearly all actives have a fitted effect of over 65% in size
DT40 TDP1 CPT: qHTS for Inhibitors of human tyrosyl-DNA phosphodiesterase 1 (TDP1): qHTS in cells in presence of CPT; chicken DT40 Tdp1-/-;hTDP1 cells + 20 nM CPT, ATP luminescence, 48 h; Potency, µM (highest dose often 46.2 µM), inactives show top-dose activity change, negative = growth inhibition, hits mostly inhibitors; 420,000 tested, 12% active; also: nearly all actives have a fitted effect of over 55% in size
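Chicken DT40 Tdp1-/- cells stably complemented with human TDP1 were seeded at 400 cells/well in medium containing 20 nM camptothecin, exposed to pin-transferred compounds, and grown at 37 °C for at least 48 hr. Viability was read as ATP luminescence.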
VDR inh: Inhibitors of the vitamin D receptor (VDR): qHTS | Vitamin D3 receptor (Homo sapiens), P11473 | VDR-SRC2-3 peptide fluorescence polarization, 2 h | Potency, µM, without a hit: max response, negative = inhibition, actives largely listed as inhibitors | 400,000 tested, 0.93% active
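FP read-out; VDR + SRC2-3 coactivator peptide; 23 nl compound by pintool; 2 h RT incubation; reagents held at 4 deg C, protected from light.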
GCN5L2 inh: qHTS Assay for Inhibitors of GCN5L2; 390,000 tested, 0.21% active; GCN5L2 HAT assay, ThioGlo1 CoA-SH fluorescence; Potency, µM (highest dose often 58.9 µM), for inactives: at the top dose activity change, negative = inhibition, hits mostly inhibitors
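Enzyme at 20nM final was mixed with library compounds for 15 min at room temperature. Peptide H3(1-25) at 75uM, acetyl-CoA at 70uM and ThioGlo1 at 50uM were then added. Plates were read immediately and after 20 min (Ex340nm/Em540nm).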
Numbers without * were called inactive; ? = inconclusive; . = not tested or not shown; [ ] = dose if it differs, or a comment. Calls follow the shape of the dose curve; as a rule, active = well fitted curve in the direction sought with a large enough effect; inconclusive = small, poorly fitted or top-dose-only effect, or another doubt; inactive = no such curve, though single readings can be large; an effect the other way counts as inactive or inconclusive. % is scaled to controls: 0 for no effect and ±100 for the full control effect; potency is read from the fitted curve at half-maximal effect.

SMILES	DT40 TDP1 no CPT	TDP1 block	PLK1 PBD inh	DT40 TDP1 CPT	VDR inh	GCN5L2 inh
O=C(NCc1ccccc1)c1cc(C2CCCCN2C(=O)OCCF)on1 (centres undefined)	-10%	.	-14%	1%	.	.
Cc1ccc(Cl)cc1-n1c(SCC(=O)NCc2ccccc2)nc2n[nH]c(C)c2c1=N	?	1%	.	?	12%	-1%
Cc1ccc2c(C)nc(Nc3nc(CSc4nnnn4-c4ccccc4)cc(=O)[nH]3)nc2c1	6.5µM*	5%	-7%	5.8µM*	3%	-2%
C/C=C(\C)C(=O)NCCN1Cc2ccccc2OC(c2ccccc2OC)C1 (centres undefined)	-27%	.	.	-7%[9.04 µM]	.	.
CC(C)(C)OC(=O)N1C[C@H](O)C[C@H]1C(=O)OCC(=O)c1ccc([N+](=O)[O-])cc1	?	0%	21µM*	16µM*	?	-3%
CCOC(=O)CC(NS(=O)(=O)Cc1ccccc1)c1ccc(C)cc1 (centres undefined)	-28%	-2%	-10%	-16%	7%	-5%
O=c1c2ccccc2nc(SCc2cccc(F)c2)n1Cc1ccco1	-19%	-7%	-6%	-15%	17%	-21%
CCCc1nc2ccc(C(=O)OC)cn2c1Cc1ccccc1	29µM*	.	-1%	?	.	.
COc1cc(/C=C(/C#N)c2nc3ccccc3[nH]2)ccc1OCC(=O)Nc1ccccc1C	6.5µM*	1%	-13%	3.3µM*	?	25%
O=C1N=C(N2CCOCC2)S/C1=C1\C(=O)N(Cc2ccccc2)c2ccc(Br)cc21	.	2%	.	.	.	-1%
Cc1cc(C2(c3cc(C)c(O)cc3C)OS(=O)(=O)c3ccccc32)c(C)cc1O	.	26%	.	.	.	.
CC1=C(C(=O)Nc2ccccc2F)C(c2cccs2)C2=C(CCCC2=O)N1 (centres undefined)	-30%	-5%	24µM*	-18%	?	-6%
Cc1ccc(NC(=O)CSCC(=O)N2CCN(c3cccc(C(F)(F)F)c3)CC2)cc1	15µM*	.	-2%	?	-26%	1%
Cc1cccc(N2CCN(C(=O)c3ccc4c(Cl)c5c(nc4c3)CCCC5)CC2)c1C	?	2%	.	18µM*	2%	-9%
Cc1cc(-c2ccccc2)nnc1NCCN1CCOCC1	-5%	8%	?	1%	-29%	0%
COc1ccc(/C=C2/NC(=O)CNC2=O)cc1	-1%	.	-9%	-5%	6%	-11%
CCCSc1nn2c(=O)c3ccccc3nc2s1	-22%	0%	-7%	18µM*	9%	-16%
COc1ccc(C)cc1NC(=O)N1CCCc2ccccc21	23µM*	.	-12%	?	-10%	-2%
CCOc1ccccc1CNC(=O)C1CCN(C(=O)N2CC(CC)Oc3ccc(C)cc32)CC1 (centres undefined)	18µM*	5%	.	13µM*	14%	-9%
Cc1cc(C)c(-c2n[nH]c3c2C(c2ccccc2F)N(Cc2ccco2)C3=O)c(O)c1 (centres undefined)	21µM*	9%	.	21µM*	-2%	-12%
O=C(NCc1ccccc1)C1Cc2c(-c3ccc4c(c3)OCO4)ccnc2O1 (centres undefined)	0.73µM*	.	1%	0.58µM*	.	.
O=C(c1ccoc1)N1CCOc2ccc(CN3CCC(Oc4cccnc4)CC3)cc2C1	-29%	.	.	3%[9.04 µM]	.	.
COc1ccc(C(CNC(=O)C(C)Oc2ccc(Br)cc2)N2CCCCC2)cc1 (centres undefined)	21µM*	1%	3%	18µM*	-13%	1%
COc1cccc(NC(=O)CN(C)C(=O)c2cccc(S(=O)(=O)N3CCN(c4ccccc4)CC3)c2)c1	-59%	3%	-19%	?	21%	-9%
Cc1cc([N+](=O)[O-])ccc1NCc1ccc2c(c1)OCCO2	-27%	7%	-4%	-30%	-3%	-12%
SMILES	DT40 TDP1 no CPT	TDP1 block	PLK1 PBD inh	DT40 TDP1 CPT	VDR inh	GCN5L2 inh
COC(=O)c1scc(-c2ccc(C)cc2)c1S(=O)(=O)Nc1ccc(N(C)C)cc1	15µM*	12%	.	16µM*	18%	-4%
CCN(CC)S(=O)(=O)c1ccc(N2CCOCC2)c(NC(=S)NC(=O)c2ccco2)c1	?	5%	24µM*	10µM*	?	-15%
CCc1ccc(NC(=O)c2ccc3c(c2)N(Cc2ccc(C)cc2)CCS3)cc1	?	1%	.	15µM*	-12%	-6%
CCc1cc2c(-c3ccccc3)cc(=O)oc2c2c1OCN(Cc1ccc(F)cc1)C2	?	4%	.	?	0%	-16%
CCCS(=O)(=O)NC(=O)C1(C)CCN(C(=O)c2cc(C)n(C(C)(C)C)n2)C1 (centres undefined)	12%	.	-2%	-23%	.	.
Cc1ccc(-n2c(=O)c3oc4ccccc4c3n(Cc3ccccc3)c2=O)cc1C	13µM*	0%	.	21µM*	7%	0%
Cc1ccc(C(NC(=O)CN2C(=O)NC3(CCCC3)C2=O)c2ccccc2)cc1 (centres undefined)	0%	2%	2%	5%	-6%	-2%
CCOC(=O)N1CCN(C(=O)c2cc(COc3cccc(C(C)=O)c3)on2)CC1	?	4%	-3%	?	-1%	-26%
CCOC(=O)N1CCC(NC(=O)CCC(=O)N2CCOc3ccc(Cl)cc32)CC1	?	-5%	-14%	-24%	-9%	1%
Cc1cc(NS(=O)(=O)c2ccc(Nc3nc(-c4ccc(C)c(C)c4)cs3)cc2)no1	?	0%	-2%	?	-6%	3%
O=C(NC1CCCc2c1cnn2-c1ccccc1F)c1ccncc1 (centres undefined)	5.8µM*	.	-5%	10µM*	.	.
Cc1ccc(CN2CCSc3ccc(C(=O)NCc4cccnc4)cc32)cc1	?	8%	-10%	23µM*	-6%	-13%
Cc1nc(CS(=O)(=O)c2ccc(Cl)cc2)cc(Sc2ccc(Cl)cc2)n1	?	0%	-4%	-8%	4%	-3%
CCN1/C(=C/c2sc(-c3ccccc3C)c[n+]2C)Sc2ccccc21	0.21µM*	6%	-5%	0.26µM*	-11%	-19%
CCOC(=O)c1nn(-c2ccc(F)cc2)c(-c2ccccc2)c1C(=O)c1ccccc1	16µM*	4%	-8%	?	-4%	-8%
COc1cc2c(cc1OC)C(COc1ccc(F)cc1)NCC2 (centres undefined)	?	2%	-10%	?	-3%	-1%
O=C(Cn1c(-c2cccs2)cc2cc(F)ccc21)NCCCN1CCN(c2ccccc2F)CC1	21µM*	2%	.	21µM*	4%	-3%

High-throughput results as filed in PubChem.
